Reference: the supplement of paper PMC10849652
The full data set covers some 7,900 targets. This sample favours those with a hit. About 0.6% of all pairs of compound and target were hits.

Legend:
Experiment in all cases: log2 fold change, soluble protein after heating vs DMSO (PISA); higher = thermal stabilisation; K562 cells, 10 uM, 30 min; active = over 0.2 and 3.5 SD of the protein, either way, in both replicates (recomputed)
[1] = compound: CC1=C(C=C(C=C1)NC(=O)C2=CC(=CC=C2)C(C)(C)C#N)NC3=CC4=C(C=C3)N=CN(C4=O)C
Procedure, shortened: (§1)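 Quantification of soluble protein used TMTpro 16plex LC-MS/MS, with channel sums equalised. Samples were the supernatant after 21,000xg for 90 min of pooled aliquots from K562 cells (2×10^6 cells/mL) treated with 10 μM compound for 30 min, heated for 3 min over 48°C-58°C, and extracted in PBS with 0.5% NP-40 at 4°C. Values, from duplicates, describe thermal stability against control samples on a log2 fold-change scale.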

[2] = compound: CC1=C(C=C(C=C1)NC(=O)C2=CC(=CC=C2)N(C)C)NC(=O)C3=CC=C(C=C3)O
Procedure, shortened: as §1

[3] = compound: CC1=CC=C(C=C1)SC2=C3C=C(SC3=CN=C2)C(=O)N
Procedure, shortened: as §1

[4] = compound: CC1=NC(=CC=C1)C2=C(N=C(N2)C(C)(C)C)C3=CC4=NC=CN=C4C=C3
Procedure, shortened: as §1

Nexturastat A = compound: CCCCN(Cc1ccc(C(=O)NO)cc1)C(=O)Nc1ccccc1 [Nexturastat A]
Procedure, shortened: as §1

vemurafenib = compound: CCCS(=O)(=O)Nc1ccc(F)c(C(=O)c2c[nH]c3ncc(-c4ccc(Cl)cc4)cc23)c1F [vemurafenib]
Procedure, shortened: as §1

[5] = compound: CCCS(=O)(=O)Nc1ccc(F)c(C(=O)c2c[nH]c3ncc(Cl)cc23)c1F
Procedure, shortened: as §1

[6] = compound: CCCc1cc(C)[nH]c(=O)c1CNC(=O)c1cc(-c2ccnc(N3CCN(C)CC3)c2)cc2c1cnn2C(C)C
Procedure, shortened: as §1

givinostat = compound: CCN(CC)Cc1ccc2cc(COC(=O)Nc3ccc(C(=O)NO)cc3)ccc2c1 [givinostat]
Procedure, shortened: as §1

barasertib = compound: CCN(CCCOc1ccc2c(Nc3cc(CC(=O)Nc4cccc(F)c4)[nH]n3)ncnc2c1)CCOP(=O)(O)O [barasertib]
Procedure, shortened: as §1

[7] = compound: CC[C@@H]1C(=O)N(C)c2cnc(Nc3ccc(C(=O)NC4CCN(C)CC4)cc3OC)nc2N1C1CCCC1
Procedure, shortened: as §1

volasertib = compound: CC[C@@H]1C(=O)N(C)c2cnc(Nc3ccc(C(=O)N[C@H]4CC[C@H](N5CCN(CC6CC6)CC5)CC4)cc3OC)nc2N1C(C)C [volasertib]
Procedure, shortened: as §1

[8] = compound: CC[C@H](C)N1C=C(C2=C(C=C(C=C21)C3=CN=C(C=C3)N4CCNCC4)C(=O)NCC5=C(C=C(NC5=O)C)C)C
Procedure, shortened: as §1

epoxomicin = compound: CC[C@H](C)[C@@H](C(=O)N[C@@H]([C@@H](C)O)C(=O)N[C@@H](CC(C)C)C(=O)[C@]1(CO1)C)NC(=O)[C@H]([C@@H](C)CC)N(C)C(=O)C [epoxomicin]
Procedure, shortened: as §1

[9] = compound: CCn1c(C(=O)N(C2CC2)C2CC2)cc2c3c(ncn3C)c(Nc3cc(C)n(C)n3)nc21
Procedure, shortened: as §1

[10] = compound: CN(C)CC(=O)Nc1ccc2[nH]c(=O)c3ccccc3c2c1
Procedure, shortened: as §1

rosiglitazone = compound: CN(CCOC1=CC=C(C=C1)C[C@H]2C(=O)NC(=O)S2)C3=CC=CC=N3 (racemic) [rosiglitazone]
Procedure, shortened: as §1

[11] = compound: CN1C2=C(C3=C1C(=O)N(N=C3)CC4=CC(=CC=C4)N)SC(=C2)S(=O)C
Procedure, shortened: as §1

[12] = compound: CCn1cc(-c2ccnc3[nH]c(-c4cccc(CN(C)C)c4)cc23)c(-c2ccc(NC(=O)N(C)C)cc2)n1
Procedure, shortened: as §1

[13] = compound: CN1CCC(CNc2ccc3ncc(-c4cccc(OC(F)(F)F)c4)n3n2)CC1
Procedure, shortened: as §1

Measured: log2 fold change

MAN2B2 (UniProt Q9Y2E5)
UniProt Q9Y2E5, sequence (Q9Y2E5 whole entry, looked up): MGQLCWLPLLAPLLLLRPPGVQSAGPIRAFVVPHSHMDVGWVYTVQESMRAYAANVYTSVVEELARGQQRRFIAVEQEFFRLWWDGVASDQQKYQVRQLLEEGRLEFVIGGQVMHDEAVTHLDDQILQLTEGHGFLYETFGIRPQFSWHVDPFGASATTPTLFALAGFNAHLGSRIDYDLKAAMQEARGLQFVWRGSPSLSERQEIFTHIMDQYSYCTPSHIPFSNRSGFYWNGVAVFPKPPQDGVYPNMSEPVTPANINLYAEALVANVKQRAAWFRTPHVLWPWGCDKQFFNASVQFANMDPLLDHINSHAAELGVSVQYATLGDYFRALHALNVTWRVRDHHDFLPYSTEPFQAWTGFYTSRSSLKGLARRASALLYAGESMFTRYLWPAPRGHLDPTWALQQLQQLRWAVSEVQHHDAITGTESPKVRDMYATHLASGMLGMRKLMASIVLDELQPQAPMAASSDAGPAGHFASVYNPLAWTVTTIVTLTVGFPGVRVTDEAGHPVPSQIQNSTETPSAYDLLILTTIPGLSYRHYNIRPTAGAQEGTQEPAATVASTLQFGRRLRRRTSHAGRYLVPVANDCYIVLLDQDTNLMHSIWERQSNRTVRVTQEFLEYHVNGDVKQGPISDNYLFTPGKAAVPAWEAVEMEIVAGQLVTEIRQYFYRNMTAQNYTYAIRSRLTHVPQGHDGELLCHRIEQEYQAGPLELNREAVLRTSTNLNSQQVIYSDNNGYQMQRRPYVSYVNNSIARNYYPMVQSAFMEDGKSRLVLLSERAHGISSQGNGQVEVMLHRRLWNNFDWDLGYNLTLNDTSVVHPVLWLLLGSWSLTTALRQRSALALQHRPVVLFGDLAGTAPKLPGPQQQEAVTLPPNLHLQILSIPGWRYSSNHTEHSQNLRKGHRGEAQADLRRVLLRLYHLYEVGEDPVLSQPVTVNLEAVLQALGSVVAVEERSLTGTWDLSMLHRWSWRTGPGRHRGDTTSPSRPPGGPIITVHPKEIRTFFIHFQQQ
inactive: [1] 0.017 | [2] 0.049 | [3] 0.033 | [4] -0.056 | Nexturastat A -0.062 | vemurafenib -0.105 | [5] -0.17 | [6] 0.139 | givinostat 0.014 | barasertib 0.041 | [8] -0.005 | epoxomicin -0.002 | [9] 0 | [10] -0.019 | rosiglitazone -0.052 | [11] 0.013
active: [7] -0.445 | volasertib -0.704

LDAH isoform 2 (UniProt Q9H6V9)
UniProt Q9H6V9, sequence (Q9H6V9 whole entry, looked up): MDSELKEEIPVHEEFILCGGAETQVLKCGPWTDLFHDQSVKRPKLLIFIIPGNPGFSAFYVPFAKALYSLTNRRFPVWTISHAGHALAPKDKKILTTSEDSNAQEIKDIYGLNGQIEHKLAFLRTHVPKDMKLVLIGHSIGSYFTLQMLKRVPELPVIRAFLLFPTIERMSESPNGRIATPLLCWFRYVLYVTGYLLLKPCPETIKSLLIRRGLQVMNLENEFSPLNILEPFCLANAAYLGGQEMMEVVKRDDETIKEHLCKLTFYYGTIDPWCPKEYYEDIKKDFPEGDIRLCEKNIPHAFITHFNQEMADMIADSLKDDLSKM
active: volasertib -0.374 | [13] -0.688
inactive: [1] -0.026 | [2] -0.008 | [3] 0 | [4] -0.024 | Nexturastat A 0.032 | vemurafenib 0.044 | [5] 0.024 | [6] -0.04 | givinostat 0.059 | barasertib 0.031 | [7] -0.062 | [8] 0.007 | epoxomicin -0.052 | [9] -0.011 | [12] -0.148 | [10] 0.049 | rosiglitazone -0.031 | [11] -0.137

KIF11 (UniProt P52732)
inactive: [1] -0.032 | [2] -0.119 | [3] -0.005 | [4] -0.033 | Nexturastat A 0.155 | vemurafenib 0.071 | [5] 0.077 | [6] 0.076 | givinostat 0.09 | barasertib 0.049 | [7] 0.016 | volasertib -0.42 | [8] 0.081 | epoxomicin -0.032 | [9] -0.076 | [12] 0.023 | [10] 0.041 | rosiglitazone 0.031 | [11] 0.182 | [13] 0.022

IL27RA (UniProt Q6UWB1)
UniProt Q6UWB1, sequence (Q6UWB1 whole entry, looked up): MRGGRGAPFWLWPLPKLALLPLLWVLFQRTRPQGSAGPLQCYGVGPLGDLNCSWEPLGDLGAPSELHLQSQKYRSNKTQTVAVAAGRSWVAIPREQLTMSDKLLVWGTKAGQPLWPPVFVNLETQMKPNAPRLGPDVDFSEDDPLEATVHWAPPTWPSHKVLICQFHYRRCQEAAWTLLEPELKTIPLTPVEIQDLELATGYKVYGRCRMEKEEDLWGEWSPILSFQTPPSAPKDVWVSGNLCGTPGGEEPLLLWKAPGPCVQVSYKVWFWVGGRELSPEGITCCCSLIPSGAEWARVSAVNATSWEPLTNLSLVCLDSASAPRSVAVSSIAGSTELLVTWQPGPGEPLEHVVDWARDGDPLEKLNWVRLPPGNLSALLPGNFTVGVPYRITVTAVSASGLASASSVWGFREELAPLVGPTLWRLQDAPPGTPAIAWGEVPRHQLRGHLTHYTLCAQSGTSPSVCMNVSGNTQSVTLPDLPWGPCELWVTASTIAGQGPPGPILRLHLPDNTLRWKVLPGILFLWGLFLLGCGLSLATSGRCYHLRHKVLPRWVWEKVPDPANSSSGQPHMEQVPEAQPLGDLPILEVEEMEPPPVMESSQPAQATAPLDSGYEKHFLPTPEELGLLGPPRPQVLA
inactive: [1] -0.048 | [2] -0.048 | [3] -0.006 | [4] -0.018 | Nexturastat A 0.027 | vemurafenib -0.025 | [5] -0.091 | [6] -0.008 | givinostat 0.006 | barasertib 0.011 | [7] -0.12 | volasertib -0.298 | [8] -0.049 | epoxomicin -0.178 | [9] -0.066 | [10] -0.098 | rosiglitazone -0.093 | [11] -0.219

ILF3 isoform 7 (UniProt Q12906)
inactive: [1] 0.028 | [2] -0.068 | [3] -0.087 | [4] -0.036 | Nexturastat A 0.146 | vemurafenib -0.036 | [5] -0.1 | [6] 0.102 | givinostat -0.017 | barasertib -0.125 | [7] 0.348 | volasertib 0.356 | [8] -0.021 | epoxomicin -0.185 | [9] -0.02 | [12] 0.135 | [10] -0.101 | rosiglitazone -0.095 | [11] 0.146 | [13] 0.231

MAP2K3 isoform 3 (UniProt P46734)
UniProt P46734, sequence (P46734 whole entry, looked up): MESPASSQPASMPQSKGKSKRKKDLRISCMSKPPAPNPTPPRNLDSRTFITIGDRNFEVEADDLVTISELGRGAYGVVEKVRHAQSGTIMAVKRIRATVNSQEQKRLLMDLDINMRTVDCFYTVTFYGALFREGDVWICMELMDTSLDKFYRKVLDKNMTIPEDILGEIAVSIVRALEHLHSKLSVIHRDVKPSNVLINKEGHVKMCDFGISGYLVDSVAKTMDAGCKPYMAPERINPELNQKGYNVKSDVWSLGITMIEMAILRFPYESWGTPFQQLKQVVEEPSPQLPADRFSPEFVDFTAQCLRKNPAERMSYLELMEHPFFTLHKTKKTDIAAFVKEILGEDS
inactive: [1] -0.071 | [2] -0.074 | [3] -0.051 | [4] -0.08 | Nexturastat A 0.103 | vemurafenib -0.031 | [5] -0.008 | [6] 0.021 | givinostat 0.002 | barasertib 0.042 | [7] -0.041 | volasertib -0.17 | [8] 0.09 | epoxomicin -0.035 | [9] -0.017 | [12] 0.039 | [10] 0.038 | rosiglitazone 0.018 | [11] -0.054 | [13] -0.121

INPP5B (UniProt P32019)
UniProt P32019, sequence (P32019 whole entry, looked up): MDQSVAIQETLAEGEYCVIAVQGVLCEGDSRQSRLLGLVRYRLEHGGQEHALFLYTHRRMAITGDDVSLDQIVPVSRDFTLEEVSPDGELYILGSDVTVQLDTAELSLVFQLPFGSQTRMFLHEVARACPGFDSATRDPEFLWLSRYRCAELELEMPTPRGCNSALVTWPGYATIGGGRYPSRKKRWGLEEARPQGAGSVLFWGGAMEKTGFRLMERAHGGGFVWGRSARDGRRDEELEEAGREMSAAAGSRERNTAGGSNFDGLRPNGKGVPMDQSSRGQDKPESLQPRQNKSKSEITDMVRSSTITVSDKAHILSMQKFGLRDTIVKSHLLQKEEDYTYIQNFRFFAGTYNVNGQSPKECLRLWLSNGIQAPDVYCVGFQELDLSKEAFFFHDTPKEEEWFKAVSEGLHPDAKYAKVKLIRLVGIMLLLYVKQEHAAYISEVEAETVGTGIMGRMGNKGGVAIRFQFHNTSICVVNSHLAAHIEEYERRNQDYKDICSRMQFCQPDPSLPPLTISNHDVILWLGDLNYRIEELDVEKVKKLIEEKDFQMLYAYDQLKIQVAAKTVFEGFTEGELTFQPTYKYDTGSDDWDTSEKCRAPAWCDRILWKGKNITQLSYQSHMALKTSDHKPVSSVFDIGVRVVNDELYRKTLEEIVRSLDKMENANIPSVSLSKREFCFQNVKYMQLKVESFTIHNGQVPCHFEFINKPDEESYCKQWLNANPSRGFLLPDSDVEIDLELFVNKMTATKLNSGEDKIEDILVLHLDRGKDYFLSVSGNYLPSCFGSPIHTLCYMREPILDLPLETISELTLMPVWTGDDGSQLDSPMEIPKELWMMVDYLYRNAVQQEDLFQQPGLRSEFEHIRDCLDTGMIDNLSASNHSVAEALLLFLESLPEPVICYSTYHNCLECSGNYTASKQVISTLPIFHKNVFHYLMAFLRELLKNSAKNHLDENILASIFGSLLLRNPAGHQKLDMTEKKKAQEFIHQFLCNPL
inactive: [1] 0.02 | [2] -0.06 | [3] -0.071 | [4] 0.007 | Nexturastat A 0.096 | vemurafenib -0.006 | [5] -0.004 | [6] 0.062 | givinostat 0.105 | barasertib 0.069 | [7] 0.021 | volasertib -0.04 | [8] 0.002 | epoxomicin 0.007 | [9] -0.029 | [12] 0.031 | [10] 0.057 | rosiglitazone 0.012 | [11] 0.12 | [13] 0.003

IRF2BPL (UniProt Q9H1B7)
inactive: [1] 0.013 | [2] -0.006 | [3] 0.015 | [4] 0.068 | Nexturastat A 0.038 | vemurafenib 0.014 | [5] 0.049 | [6] 0.008 | givinostat 0.05 | barasertib -0.044 | [7] 0.01 | volasertib -0.043 | [8] -0.012 | epoxomicin 0.108 | [9] -0.042 | [12] -0.023 | [10] 0.036 | rosiglitazone 0.067 | [11] -0.068 | [13] -0.018

MAPK14 isoform 2 (UniProt Q16539)
UniProt Q16539, sequence (Q16539 whole entry, looked up): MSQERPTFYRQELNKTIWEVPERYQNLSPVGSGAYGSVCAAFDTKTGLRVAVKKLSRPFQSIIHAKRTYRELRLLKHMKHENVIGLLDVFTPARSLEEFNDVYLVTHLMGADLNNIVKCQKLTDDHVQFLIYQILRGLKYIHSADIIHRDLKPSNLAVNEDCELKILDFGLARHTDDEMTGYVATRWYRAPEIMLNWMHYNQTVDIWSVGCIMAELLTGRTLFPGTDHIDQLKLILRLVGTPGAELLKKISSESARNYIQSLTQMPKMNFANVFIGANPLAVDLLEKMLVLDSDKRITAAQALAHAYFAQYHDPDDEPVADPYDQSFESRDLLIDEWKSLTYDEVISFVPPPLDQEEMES
active: [1] 1.9
inactive: [2] 0.649 | [3] 0.024 | [4] 0.036 | Nexturastat A 0.064 | vemurafenib 0.095 | [5] 0.219 | [6] 0.026 | givinostat 0.107 | barasertib -0.005 | [7] -0.223 | volasertib -0.398 | [8] -0.019 | epoxomicin 0.02 | [9] 0.081 | [12] 0.001 | [10] 0.039 | rosiglitazone 0.007 | [11] -0.029 | [13] 0.074

L2HGDH (UniProt Q9H9P8)
UniProt Q9H9P8, sequence (Q9H9P8 whole entry, looked up): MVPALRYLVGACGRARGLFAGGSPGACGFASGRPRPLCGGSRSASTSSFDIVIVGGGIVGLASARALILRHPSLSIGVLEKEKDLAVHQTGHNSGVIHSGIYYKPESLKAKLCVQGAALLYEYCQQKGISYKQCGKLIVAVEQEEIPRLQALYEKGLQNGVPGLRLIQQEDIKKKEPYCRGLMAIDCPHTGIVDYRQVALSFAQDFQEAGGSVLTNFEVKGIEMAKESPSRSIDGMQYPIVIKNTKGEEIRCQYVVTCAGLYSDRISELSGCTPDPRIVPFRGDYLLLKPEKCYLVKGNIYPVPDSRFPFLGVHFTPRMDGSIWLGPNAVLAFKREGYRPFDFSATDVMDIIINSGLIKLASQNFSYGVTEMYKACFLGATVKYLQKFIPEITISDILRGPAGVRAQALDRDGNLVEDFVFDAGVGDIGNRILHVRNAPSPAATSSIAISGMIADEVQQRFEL
active: [13] -0.325
inactive: [1] 0.03 | [2] 0.009 | [3] 0.021 | [4] -0.046 | Nexturastat A -0.102 | vemurafenib 0.015 | [5] -0.042 | [6] -0.081 | givinostat -0.016 | barasertib 0.011 | [7] -0.088 | volasertib -0.014 | [8] 0.006 | epoxomicin -0.02 | [9] -0.023 | [12] -0.067 | [10] -0.027 | rosiglitazone 0.031 | [11] -0.11

KSR1 (UniProt Q8IVT5)
inactive: [1] 0.231 | [2] -0.007 | [3] 0.112 | [4] -0.028 | Nexturastat A 0.001 | vemurafenib 0.046 | [5] 0.218 | [6] -0.132 | givinostat 0.106 | barasertib 0.013 | [7] -0.11 | volasertib -0.182 | [8] 0.179 | epoxomicin 0.047 | [9] 0.002 | [12] 0.178 | [10] 0.009 | rosiglitazone 0.058 | [11] -0.05
active: [13] -0.878

LDLR (UniProt P01130)
inactive: [1] -0.063 | [2] 0.006 | [3] 0.006 | [4] 0.01 | Nexturastat A 0 | vemurafenib -0.022 | [5] -0.073 | [6] -0.018 | givinostat -0.03 | barasertib 0.019 | [7] -0.135 | volasertib -0.176 | [8] -0.028 | epoxomicin 0.031 | [9] -0.007 | [12] 0.058 | [10] -0.059 | rosiglitazone 0.009 | [11] -0.004 | [13] 0.064

KIF3A (UniProt Q9Y496)
inactive: [1] -0.041 | [2] -0.013 | [3] -0.076 | [4] 0 | Nexturastat A 0.029 | vemurafenib -0.002 | [5] 0.062 | [6] 0.045 | givinostat 0.074 | barasertib -0.041 | [7] 0.036 | volasertib -0.039 | [8] -0.187 | epoxomicin 0.068 | [9] -0.004 | [12] -0.093 | [10] 0.032 | rosiglitazone 0.174 | [11] -0.023 | [13] -0.162

MIEN1 (UniProt Q9BRT3)
UniProt Q9BRT3, sequence (Q9BRT3 whole entry, looked up): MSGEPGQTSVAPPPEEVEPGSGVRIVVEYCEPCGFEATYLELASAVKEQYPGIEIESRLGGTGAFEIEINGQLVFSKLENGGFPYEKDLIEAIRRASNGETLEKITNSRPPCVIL
active: [13] 0.284
inactive: [1] -0.011 | [2] -0.029 | [3] 0.036 | [4] -0.054 | Nexturastat A -0.002 | vemurafenib 0.081 | [5] 0.073 | [6] 0.016 | givinostat 0 | barasertib 0.132 | [7] 0.055 | volasertib -0.047 | [8] -0.02 | epoxomicin 0.008 | [9] 0.045 | [12] 0.029 | [10] 0.181 | rosiglitazone -0.007 | [11] 0.008

LYPLA2 (UniProt O95372)
UniProt O95372, sequence (O95372 whole entry, looked up): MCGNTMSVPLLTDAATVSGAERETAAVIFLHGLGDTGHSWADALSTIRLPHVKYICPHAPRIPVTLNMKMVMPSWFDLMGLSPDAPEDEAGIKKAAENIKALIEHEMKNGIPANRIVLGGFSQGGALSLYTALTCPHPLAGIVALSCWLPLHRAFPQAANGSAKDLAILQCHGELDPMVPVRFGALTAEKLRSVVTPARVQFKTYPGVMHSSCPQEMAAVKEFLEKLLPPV
active: epoxomicin 0.521
inactive: [1] 0.043 | [2] -0.131 | [3] 0.082 | [4] -0.056 | Nexturastat A -0.071 | vemurafenib 0.132 | [5] 0.038 | [6] -0.001 | givinostat -0.055 | barasertib -0.099 | [7] 0.049 | volasertib -0.033 | [8] 0.018 | [9] 0.025 | [12] -0.05 | [10] 0.108 | rosiglitazone -0.021 | [11] -0.053 | [13] 0.098

MICOS13 (UniProt Q5XKP0)
UniProt Q5XKP0, sequence (Q5XKP0 whole entry, looked up): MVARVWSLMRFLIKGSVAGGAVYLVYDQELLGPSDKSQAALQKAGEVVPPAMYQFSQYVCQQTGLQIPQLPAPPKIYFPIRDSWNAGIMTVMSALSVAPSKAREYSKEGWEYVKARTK
inactive: [1] 0.041 | [2] -0.06 | [3] 0.056 | [4] 0.065 | Nexturastat A -0.065 | vemurafenib 0.018 | [5] 0.077 | [6] -0.069 | givinostat 0.027 | barasertib 0.034 | [7] -0.132 | volasertib -0.181 | [8] 0.025 | epoxomicin 0.023 | [9] -0.023 | [12] -0.043 | [10] 0.026 | rosiglitazone 0.011 | [11] -0.044
active: [13] -0.579
